Measured values reported in ChEMBL document CHEMBL3988442, “University of Dundee, Small-Polar-MMV Screening Library” (2021).
Several values for one entry are separate records, joined by “and”; a condition that tells them apart may be missing. Equal entries are not always repeated. The campaign covered roughly 34,000 compounds. About 290 (0.85%) showed an effect of 50% or more. The sample holds strong results, similar compounds and a random draw of the others, so the mix is not that of the screen.

System: Plasmodium falciparum
Assay: Plasmodium falciparum sporozoite viability assay
Type: functional, organism-based
Design: scale not given: in the data most compounds retested in dose-response had high values

Row | Compound | Percent Effect [%] | Percent Effect (10 mM as filed; unlikely as a test dose)
1 | Cc1nn(CC(C)C)c(N(C)C)c1CNCc1cccnc1N(C)C | 0 | 
2 | Cc1nccn1C1CCCN(C(=O)c2sccc2-n2cnnn2)C1 (configuration not stated) | -0.2931 | 
3 | CC(=O)Nc1ncc(S(=O)(=O)Nc2ccc(C)cc2)s1 |  | -23.3% and -22.01%
4 | CNc1cncc(C2CCCN2C(=O)c2ccc3c(c2)CCC3)n1 (configuration not stated) | 5.523 | 
5 | Cc1nc(C)c(CNC(=O)N2CCc3ccccc3C2CO)s1 (configuration not stated) | -12.91 | 
6 | CN(Cc1ccccc1)C(=O)CCNc1ncccc1C#N | -0.1304 | 
7 | CCCNC(=O)c1ncn2c1CN(CC(C)C)S(=O)(=O)c1ccccc1-2 | 20.71 | 
8 | FC1(F)CCN(Cc2ccncc2)CC12CCN(c1cnccn1)C2.O=C(O)C(F)(F)F.O=C(O)C(F)(F)F.O=C(O)C(F)(F)F (configuration not stated) | 22.83 | 
9 | Cc1noc(C)c1CN(C)C(=O)NC1CCCN(S(C)(=O)=O)C1 (configuration not stated) | 9.671 | 
10 | Cc1cs/c(=N/C(=O)c2csc(NCC(C)C)n2)[nH]1 |  | -15.12% and -26.88%
11 | Cn1ccnc1C(=O)N1CCC2(CCN2Cc2ccc(F)cc2)C1.O=C(O)C(F)(F)F (configuration not stated) | -1.35 | 
12 | O=C1NC(=O)c2c3c(nc(O)c21)CCCC3 |  | -19.04% and -16.96% and 3.732%
13 | Clc1cc(CN2CCCCC2Cn2cncn2)c2ncccc2c1 (configuration not stated) | -10.63 | 
14 | CCN1CCN(Cc2coc(-c3cccc(F)c3)n2)CC1 |  | 64.85% and 77.13% and 53.15%
15 | CC(C)c1cc(NC(=O)c2ccc(NC3CC3)nc2)[nH]n1 | 15.54 | 
16 | CCc1nc(C2CCCN(C(=O)NCCOC)C2)no1 (configuration not stated) | 15.54 | 
17 | CN1CCC(c2cccc(-c3cccc(C(=O)O)c3)n2)CC1 | 10.86 | 
18 | Cc1cccc(NC2CCN(C(=O)Nc3ccncc3)CC2)n1 |  | -1.906% and 4.517% and 18.88%
19 | Cc1cc(C(=O)N2CCCC(n3cncn3)C2)no1 (configuration not stated) | 2.312 | 
20 | Cn1cnc2c1CCN(Cc1csc(-c3ccsc3)n1)C2 |  | 58.75% and 42.56% and 36.07%
21 | O=C1[C@H]2CN(C(=O)[C@H]3CCCO3)C[C@H]2CN1CC1CC1 | 2.539 | 
22 | c1csc(-c2noc(CN3CCc4c(ncn4C4CC4)C3)n2)c1 |  | 59.38% and 60.81%
23 | CC/N=c1\nc(NCC)nc2n1C(O)(Nc1ccc(C)cc1C)CS2 (configuration not stated) |  | 76.89% and 79.52%

Row | Compound | Percent Effect [%] | Percent Effect (10 mM as filed; unlikely as a test dose)
24 | CC(=O)N1CCCC1(C)c1nc(C)no1 (configuration not stated) | 0.7282 | 
25 | O=C(NCc1nn(-c2ccccc2)c2c1CCC2)NCC1COCCO1 (configuration not stated) | 13.65 | 
26 | Cc1ncncc1-c1ccnc(NC(C)C)n1 | -0.5927 | 
27 | Cc1ccnc(NC(=O)C2(n3cnnn3)CCCCC2)c1 | -7.357 | 
28 | CCOc1ncccc1C(=O)N1CCCC1Cn1nc(C)cc1C (configuration not stated) | -1.877 | 
29 | CN1CCN(c2cc(CNC(=O)c3ccsc3)ccn2)CC1 | 4.114 | 
30 | Cc1ccc(CNC2CCCc3c2cnn3Cc2ccccc2)s1.Cl (configuration not stated) | -20.07 | 
31 | CC(CN1CCC(CCO)CC1)n1cnc2ccccc21 (configuration not stated) |  | -16.85% and -31%
32 | NC(=O)CN1CCCC(c2ccnc(Nc3ncccn3)c2)C1 (configuration not stated) |  | 24.34% and 12.28% and 9.246%
33 | Cc1ccc(CN(C)C(=O)CNC(=O)N2CCc3ccccc3C2)o1 | 1.19 | 
34 | CC(C)(CO)Nc1cc(-c2ccncc2)ncn1 | -5.504 | 
35 | O=C(NCC1CCOC1)Nc1ccc(OCC(F)(F)F)nc1 (configuration not stated) | -8.857 | 
36 | CCc1ncnc2c1CCN(CCOC)CC2.O=C(O)C(F)(F)F | 8.757 | 
37 | CNC(=O)CC1CC2(CCN(S(C)(=O)=O)CC2)c2ccccc21 (configuration not stated) | -20.92 | 
38 | Cc1cc(C)n(CC2CCCN2CC(=O)NC2CCOCC2)n1 (configuration not stated) | -10.14 | 
39 | CC[C@@H](C)[C@@H](N)C(=O)Nc1cccc(-c2cnc(N(C)CCO)nc2)c1 | 4.657 | 
40 | CN(Cc1nnc(-c2cccs2)o1)Cc1nc2c(s1)CCCC2 |  | 22.52% and 35.26% and 20.64%
41 | CC(C)(C)CC1CCCN1Cc1nc(-c2ccco2)no1 (configuration not stated) |  | 58.36% and 65.06%
42 | CCOc1ccc(C(=O)N2CCCC(n3ccnc3C)C2)cc1OC (configuration not stated) | 0.3069 | 
43 | CSCc1cc(F)ccc1CNC(=O)N1CCOCC1 | 1.579 | 
44 | CCOc1ncccc1NC(=O)Nc1c(C)nn(C(C)C)c1C | 2.999 | 
45 | NC(=O)C1CCN(c2ccc3cc(Br)ccc3n2)C1 (configuration not stated) |  | -42.56% and -39.12%
46 | CNc1nc2c(s1)C(=O)CN(C(=O)[C@@H](N)Cc1cccc(OC)c1)C2 | -10.92 | 

Row | Compound | Percent Effect [%] | Percent Effect (10 mM as filed; unlikely as a test dose)
47 | CN1CC2(CCCN(Cc3nnc(-c4ccco4)o3)CC2)OC1=O (configuration not stated) |  | -3.132% and -3.886%
48 | Cc1ccc(Sc2ccc(N3CCC(C(=O)O)CC3)nn2)cc1 |  | 64.84% and 62.96%
49 | CCc1cnc(COc2ccc(OC3CCCCNC3=O)cc2)o1 (configuration not stated) |  | -31.83% and -45%
50 | Cc1ccc(CN2CCC3(CC2)CCN(C(=O)c2cccn2C)C3)cc1.O=C(O)C(F)(F)F | -1.664 | 
51 | CC[S+]([O-])CCc1nc(CC(C)C)nn1-c1ccc2c(c1)OCCO2 (configuration not stated) |  | 61.59% and 54.31%
52 | COc1ccc(C(CO)NC(=O)Nc2cccc(F)c2)cc1 (configuration not stated) |  | 72.06% and 80.87%
53 | CC(Cn1cccn1)NC(=O)NCCc1cccs1 (configuration not stated) | -5.389 | 
54 | CC(C)N1CCN(C)CC(Cc2cc(N(C)C)ncn2)C1 (configuration not stated) | 2.091 | 
55 | Cc1noc(CN(CCc2cccs2)Cc2cccc(C#N)c2)n1 |  | -26.23% and -21.92%
56 | COCC(=O)N1CCOC(c2ccc(N(C)C)cn2)C1 (configuration not stated) | -1.133 | 
57 | Cc1nc2cc(-c3nccn3C)nn2c(N2CCCC2)c1C | 12.19 | 
58 | Cl.Cn1ncc2c1CCCC2NCc1cc(Br)cs1 (configuration not stated) |  | 6.252% and 7.152% and 13.18%
59 | Cc1ccccc1-n1c(C)cc(C(=O)N2CCn3c(C)nnc3C2)c1C |  | -10.25% and 8.528% and -8.016%
60 | O=C(Cn1cc(Cl)cn1)Nc1ccc2c(c1)OCO2 |  | -26.57% and -36.31%
61 | CN1CC(=O)N(c2cccc(F)c2)CC12CCN(CC1CC1)C2.O=C(O)C(F)(F)F.O=C(O)C(F)(F)F (configuration not stated) | -25.37 | 
62 | COC1CN(C(=O)CC(C)C)CCC(=O)N(C)c2ccccc21 (configuration not stated) | -36.78 | 
63 | c1cc(-c2noc(CN3CCc4c(ncn4C4CC4)C3)n2)cs1 |  | 83.48% and 80.24%
64 | OC[C@@H]1CCCN1c1ccc(-c2nc(COc3ccccc3)no2)cn1 | 3.859 | 
65 | CCc1ccc(CN2CCCCC2c2n[nH]cc2-c2cc(C)no2)cc1.Cl (configuration not stated) |  | 63.83% and 48.62% and 58.14%
66 | CN(C)c1ccc(CC2COCCN(Cc3nccn3C)C2)nn1 (configuration not stated) | -1.339 | 
67 | CCc1nc(CN2CCN(CC(O)c3ccccc3)CC2)no1 (configuration not stated) |  | 4.576% and 5.713% and -3.353%
68 | CC(C)(C)n1ncc2c1CCCC2NCc1cccc(C(N)=O)c1 (configuration not stated) |  | -6.583% and -14.2%
69 | COCC1CC2(CCN(c3cccc(C)n3)CC2)CN1c1ncccn1.O=C(O)C(F)(F)F (configuration not stated) | -2.7 | 

Row | Compound | Percent Effect [%] | Percent Effect (10 mM as filed; unlikely as a test dose)
70 | Nc1nccnc1CC1CCCN(Cc2cccc3[nH]ccc23)C1 (configuration not stated) | 4.859 | 
71 | CNc1cc(C)nc(C2CN(Cc3ccc(Cl)cn3)CCO2)c1 (configuration not stated) | 20.7 | 
72 | c1ccc(-c2nc(CN3CCOC(Cn4cccn4)C3)cs2)cc1 (configuration not stated) |  | -13.99% and -29.39%
73 | CC(C)Nc1nc(O)cc(C2CC(=O)N(Cc3ccccn3)C2)n1.Cl (configuration not stated) | 10.31 | 
74 | CC(C)(C)n1ncc2c1CCCC2NCc1ccc2ncccc2c1 (configuration not stated) |  | 67.83% and 75.52%
75 | O=C(C1=CCCC1)N1C[C@@H]2COC[C@]2(COc2ncccc2F)C1.O=C(O)C(F)(F)F | 10.29 | 
76 | COCCn1ccc2c(NC(=O)c3n[nH]c4c3CCC4)cccc21 |  | -3.571% and -16.58% and -12.91%
77 | Cc1nn(C)c(Cl)c1C1CCCN1C(=O)c1cc(C2CC2)on1 (configuration not stated) | 6.06 | 
78 | Cc1[nH]/c(=N\C(=O)c2csc(NC3CC3)n2)sc1C |  | 50.71% and 20.82% and 44.18%
79 | Cc1cc(-c2cc(F)ccc2C(=O)O)nc(C2CCCCN2C(C)C)n1 (configuration not stated) | 4.863 | 
80 | CC(=O)N1CCOC(c2cc(N3CC(O)C3)nc(C)n2)C1 (configuration not stated) | -19.49 | 
81 | CC(C)N1c2sc(-c3ccsc3)nc2CC1C(=O)NC1CCCC1 (configuration not stated) |  | 80.44% and 80.12%
82 | CC(=O)N1CCC(c2cc(C(F)(F)F)nc3nccn23)CC1 | 1.841 | 
83 | COC1COC2(CCN(CC3CCOCC3)CC2)C1.O=C(O)C(F)(F)F (configuration not stated) | 2.7 | 
84 | COc1cc(CCC(=O)NC(C)C(=O)O)ccc1OCC(F)(F)F (configuration not stated) | -11.4 | 
85 | Cc1noc(C)c1C(=O)NCc1cccnc1N(C)C | 5.354 | 
86 | Cc1nc2ccccc2nc1CN1CCc2c(nc(C3CC3)n2C)C1 |  | -9.933% and -2.839%
87 | Cc1cc(OCC(=O)N2CCCC(c3noc(C(C)C)n3)C2)no1 (configuration not stated) | 2.432 | 
88 | Cc1ccc2c(c1)C(=O)NCC1(CCN(C(=O)c3cc(C)no3)CC1)O2 | 21.42 | 
89 | COc1cccc(C(=O)Nc2ccc(OC3CCN(C)CC3)cc2)c1 |  | 24.26% and 49.56% and 59.7%
90 | C[C@H](NS(C)(=O)=O)C(=O)NCc1cc(-c2ccco2)n(CC(F)(F)F)n1 | 3.472 | 
91 | O=C(NCCc1ccccc1)N1CCCCC1C1OCCO1 (configuration not stated) |  | -48% and -64.36%
92 | O=C(Cn1cc(C2CC2)nn1)N(Cc1ccco1)CC1CCCO1 (configuration not stated) | -0.6519 | 
